Reference: PubChem BioAssay (NCI)
The panel holds about 79,000 compounds, 15% with a hit somewhere; the sample as a whole holds those more often. Active and inactive are the calls of the source. No stated cut-off is given here; in the data, active means growth inhibition above about 70%; inactive means the rest.

Key:
[1] = NCI Yeast Anticancer Drug Screen. Data for the rad52 strain (AID 147);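 further: 0% = growth of vehicle-treated control cultures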; conditions: S. cerevisiae rad52 mutant growth inhibition, stronger effect = higher value
Summary of the method: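 The repair-mutant yeast strain was incubated with compounds, then growth was read and inhibition derived relative to vehicle.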

[2] = NCI Yeast Anticancer Drug Screen. Data for the wt1 strain (AID 149);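 further: 0% = growth of vehicle-treated wt1 cultures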; conditions: S. cerevisiae wt1 strain (SPY 50644) growth inhibition, stronger effect = higher value
Summary of the method: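 wt1 strain grown with compound or vehicle; inhibition taken from the growth difference.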

[3] = NCI Yeast Anticancer Drug Screen. Data for the rad50EPP+ strain (AID 151);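 further: 0% = growth of vehicle-treated control cultures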; conditions: S. cerevisiae rad50 mutant strain, stronger effect = higher value
Summary of the method: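 Vehicle-normalised growth inhibition; rad50EPP+ yeast strain, altered in DNA damage repair, compound-treated.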

[4] = NCI Yeast Anticancer Drug Screen. Data for the mgt1 strain (AID 153); conditions: S. cerevisiae mgt1 mutant growth inhibition, stronger effect = higher value
Summary of the method: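 Vehicle-normalized growth inhibition is determined in mgt1 yeast, a strain selected for a defined alteration in DNA repair or cell cycle control.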

[5] = NCI Yeast Anticancer Drug Screen. Data for the rad50 strain (AID 155);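 further: 0% = growth of vehicle-only cultures of the same strain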; conditions: S. cerevisiae rad50 strain growth inhibition, stronger effect = higher value
Summary of the method: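 DNA repair mutant yeast, compound exposure, growth read-out; inhibition is taken relative to vehicle.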

[6] = NCI Yeast Anticancer Drug Screen. Data for the mec2-1 strain (AID 157); conditions: S. cerevisiae mec2-1 strain, stronger effect = higher value
Summary of the method: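 Mutant yeast (mec2-1) grown with compound; growth inhibition relative to vehicle control reported.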

[7] = NCI Yeast Anticancer Drug Screen. Data for the rad14 strain (AID 159);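 further: 0% = growth of vehicle-treated control cultures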; conditions: S. cerevisiae rad14 strain growth inhibition, stronger effect = higher value
Summary of the method: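 DNA repair-defective yeast, compound-exposed; % growth inhibition derived by comparison with vehicle-treated controls.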

[8] = NCI Yeast Anticancer Drug Screen. Data for the sgs1 mgt1 strain (AID 161);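 further: 0% = growth of cultures given vehicle only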; conditions: S. cerevisiae sgs1 mgt1 strain, stronger effect = higher value
Summary of the method: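 Percent growth inhibition was derived by comparing compound-exposed mutant yeast with vehicle-exposed cultures. The strain carries alterations in DNA damage repair.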

[9] = NCI Yeast Anticancer Drug Screen. Data for the CLN2oe strain (AID 163);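 further: 0% = growth of vehicle-only control cultures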; conditions: S. cerevisiae CLN2oe strain, stronger effect = higher value
Summary of the method: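 Compounds are applied to yeast harbouring a defined cell-cycle control change; reduced growth compared with vehicle-treated controls gives the value.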

[10] = NCI Yeast Anticancer Drug Screen. Data for the cln2 rad14 strain (AID 165);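 further: 0% = growth equal to vehicle treated cultures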; conditions: S. cerevisiae cln2 rad14 strain, stronger effect = higher value
Summary of the method: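 Readout is yeast growth inhibition versus vehicle-treated controls, using a strain with cln2 and rad14 alterations exposed to compound.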

[11] = NCI Yeast Anticancer Drug Screen. Data for the bub3 strain (AID 167); conditions: S. cerevisiae bub3 mutant strain, stronger effect = higher value
Summary of the method: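 In this screen, a yeast mutant lacking normal mitotic checkpoint function is challenged with compound. Relative growth versus vehicle gives the inhibition value.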

[12] = NCI Yeast Anticancer Drug Screen. Data for the wt2 strain (AID 169);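 further: 0% = growth of vehicle-treated yeast cultures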; conditions: S. cerevisiae wt2 strain growth inhibition, stronger effect = higher value
Summary of the method: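 Against vehicle-treated controls, the growth of yeast exposed to each compound was compared, and the inhibition was recorded.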

[13] = NCI Yeast Anticancer Drug Screen. Data for the mlh1 strain (AID 171);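 further: 0% = growth of vehicle-treated control cultures of the same strain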; conditions: S. cerevisiae mlh1 strain growth inhibition, stronger effect = higher value
Summary of the method: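 Measured: yeast growth. Reference: vehicle-treated controls. Organism: strain with a defined alteration affecting DNA damage repair or cell cycle control, treated with compound.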

[14] = NCI Yeast Anticancer Drug Screen. Data for the sgs1 strain (AID 173);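 further: 0% = growth of vehicle-only control cultures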; conditions: S. cerevisiae sgs1 mutant, stronger effect = higher value
Summary of the method: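 Each compound was added to cultures of the altered yeast strain. Growth was recorded, and inhibition was derived by comparison with vehicle controls.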

[15] = NCI Yeast Anticancer Drug Screen. Data for the mlh1 rad18 strain (AID 175); conditions: S. cerevisiae mlh1 rad18 strain growth inhibition, stronger effect = higher value
Summary of the method: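 Genetically defined yeast (DNA repair-deficient) exposed to compounds; growth inhibition determined relative to vehicle.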

[16] = NCI Yeast Anticancer Drug Screen. Data for the rad18 strain (AID 177); conditions: S. cerevisiae rad18 mutant growth inhibition, stronger effect = higher value
Summary of the method: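 Vehicle-treated cultures served as the baseline for scoring compound-induced growth inhibition in DNA-repair-mutant yeast.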

[17] = at 5.0 µM (retest, dose inferred, filed as 0.5)
[18] = at 50.0 µM (retest, dose inferred, filed as 5.0)

Measured: growth inhibition

CC(CN(C)C)C(=O)/C=C/c1ccc(Cl)c(Cl)c1 (stereo unspecified)
inactive: [1]; at 1.2 µM 7% | [1]; at 3.7 µM 15% | [1]; at 11.0 µM 29% | [2]; at 1.2 µM 4% | [2]; at 3.7 µM 6% | [2]; at 11.0 µM 9% | [2]; at 33.0 µM 24% | [3]; at 1.2 µM 2% | [3]; at 3.7 µM 10% | [3]; at 11.0 µM 27% | [3]; at 33.0 µM 61% | [4]; at 1.2 µM 4% | [4]; at 3.7 µM 3% | [4]; at 11.0 µM 13% | [5]; at 1.2 µM 0% | [5]; at 3.7 µM -3% | [5]; [17] -9% | [5]; at 11.0 µM 20% | [5]; at 33.0 µM 66% | [5]; [18] 3% | [6]; at 1.2 µM 4% | [6]; at 3.7 µM 5% | [6]; [17] 4% | [6]; at 11.0 µM 14% | [6]; at 33.0 µM 48% | [6]; [18] -10% | [7]; at 1.2 µM 6% | [7]; at 3.7 µM 9% | [7]; at 11.0 µM 22% | [7]; at 33.0 µM 50% | [8]; [17] -4% | [8]; [18] 8% | [9]; at 1.2 µM 3% | [9]; at 3.7 µM 5% | [9]; at 11.0 µM 10% | [9]; at 33.0 µM 29% | [10]; [17] -3% | [10]; [18] -7% | [11]; at 1.2 µM 3% | [11]; at 3.7 µM 5% | [11]; [17] -16% | [11]; at 11.0 µM 16% | [11]; at 33.0 µM 69% | [12]; at 1.2 µM 2% | [12]; at 3.7 µM 6% | [12]; at 11.0 µM 14% | [13]; at 1.2 µM 4% | [13]; at 3.7 µM 6% | [13]; at 11.0 µM 15% | [14]; at 1.2 µM 4% | [14]; at 3.7 µM 9% | [14]; at 11.0 µM 25% | [15]; [17] -7% | [15]; [18] -21% | [16]; at 1.2 µM 5% | [16]; at 3.7 µM 15% | [16]; at 11.0 µM 40%
active: [1]; at 33.0 µM 73% | [1]; at 100.0 µM 95% | [2]; at 100.0 µM 85% | [3]; at 100.0 µM 89% | [4]; at 33.0 µM 83% | [4]; at 100.0 µM 98% | [5]; at 50.0 µM 99.2% | [5]; at 100.0 µM 95% | [6]; at 50.0 µM 99.4% | [6]; at 100.0 µM 97% | [7]; at 100.0 µM 96% | [8]; at 50.0 µM 99.6% | [9]; at 100.0 µM 74% | [10]; at 50.0 µM 97% | [11]; [18] 82% | [11]; at 50.0 µM 99.2% | [11]; at 100.0 µM 97% | [12]; at 33.0 µM 70% | [12]; at 100.0 µM 98% | [13]; at 33.0 µM 74% | [13]; at 100.0 µM 98% | [14]; at 33.0 µM 84% | [14]; at 100.0 µM 98% | [15]; at 50.0 µM 99.2% | [16]; at 33.0 µM 84% | [16]; at 100.0 µM 97%

CN1CCN(C(=O)c2cccc3cccc(C(=O)O)c23)CC1
active: [1]; at 100.0 µM 97% | [3]; at 100.0 µM 72% | [4]; at 100.0 µM 99% | [5]; [18] 84% | [5]; at 50.0 µM 85% | [5]; at 100.0 µM 99% | [6]; at 50.0 µM 97.7% | [6]; at 100.0 µM 99% | [7]; at 100.0 µM 98% | [8]; [18] 88% | [8]; at 50.0 µM 77.6% | [9]; at 100.0 µM 97% | [11]; [18] 89% | [11]; at 100.0 µM 97% | [12]; at 100.0 µM 98% | [13]; at 100.0 µM 100% | [14]; at 100.0 µM 100% | [15]; [18] 99% | [16]; at 100.0 µM 99%
inactive: [1]; at 1.2 µM 11% | [1]; at 3.7 µM 10% | [1]; at 11.0 µM 7% | [1]; at 33.0 µM 38% | [2]; at 1.2 µM 6% | [2]; at 3.7 µM 9% | [2]; at 11.0 µM 11% | [2]; at 33.0 µM 12% | [2]; at 100.0 µM 33% | [3]; at 1.2 µM 15% | [3]; at 3.7 µM 12% | [3]; at 11.0 µM 10% | [3]; at 33.0 µM 36% | [4]; at 1.2 µM 4% | [4]; at 3.7 µM 12% | [4]; at 11.0 µM 11% | [4]; at 33.0 µM 23% | [5]; at 1.2 µM 9% | [5]; at 3.7 µM 9% | [5]; [17] -12% | [5]; at 11.0 µM 8% | [5]; at 33.0 µM 61% | [6]; at 1.2 µM 10% | [6]; at 3.7 µM 12% | [6]; [17] -19% | [6]; at 11.0 µM 13% | [6]; at 33.0 µM 23% | [6]; [18] 1% | [7]; at 1.2 µM 12% | [7]; at 3.7 µM 11% | [7]; at 11.0 µM 14% | [7]; at 33.0 µM 32% | [8]; [17] -14% | [9]; at 1.2 µM 13% | [9]; at 3.7 µM 15% | [9]; at 11.0 µM 14% | [9]; at 33.0 µM 32% | [10]; [17] -10% | [10]; [18] 6% | [10]; at 50.0 µM 38.6% | [11]; at 1.2 µM 12% | [11]; at 3.7 µM 15% | [11]; [17] 25% | [11]; at 11.0 µM 16% | [11]; at 33.0 µM 33% | [11]; at 50.0 µM 51.8% | [12]; at 1.2 µM -6% | [12]; at 3.7 µM -4% | [12]; at 11.0 µM -7% | [12]; at 33.0 µM -8% | [13]; at 1.2 µM 8% | [13]; at 3.7 µM 9% | [13]; at 11.0 µM 10% | [13]; at 33.0 µM 29% | [14]; at 1.2 µM -14% | [14]; at 3.7 µM -21% | [14]; at 11.0 µM -13% | [14]; at 33.0 µM 16% | [15]; [17] -30% | [15]; at 50.0 µM 9.9% | [16]; at 1.2 µM 11% | [16]; at 3.7 µM 11% | [16]; at 11.0 µM 13% | [16]; at 33.0 µM 33%
